The full ranking holds about 33,000 sequences; the median of “E-score (-0.5 to 0.5)” is about -0.032, and the highest 2% start at about 0.36. This is one part of a sample in which the highest values are shown more often than they occur.

In the test the target is T1, Sko1 (UniProt Q02100).
T1 sequence: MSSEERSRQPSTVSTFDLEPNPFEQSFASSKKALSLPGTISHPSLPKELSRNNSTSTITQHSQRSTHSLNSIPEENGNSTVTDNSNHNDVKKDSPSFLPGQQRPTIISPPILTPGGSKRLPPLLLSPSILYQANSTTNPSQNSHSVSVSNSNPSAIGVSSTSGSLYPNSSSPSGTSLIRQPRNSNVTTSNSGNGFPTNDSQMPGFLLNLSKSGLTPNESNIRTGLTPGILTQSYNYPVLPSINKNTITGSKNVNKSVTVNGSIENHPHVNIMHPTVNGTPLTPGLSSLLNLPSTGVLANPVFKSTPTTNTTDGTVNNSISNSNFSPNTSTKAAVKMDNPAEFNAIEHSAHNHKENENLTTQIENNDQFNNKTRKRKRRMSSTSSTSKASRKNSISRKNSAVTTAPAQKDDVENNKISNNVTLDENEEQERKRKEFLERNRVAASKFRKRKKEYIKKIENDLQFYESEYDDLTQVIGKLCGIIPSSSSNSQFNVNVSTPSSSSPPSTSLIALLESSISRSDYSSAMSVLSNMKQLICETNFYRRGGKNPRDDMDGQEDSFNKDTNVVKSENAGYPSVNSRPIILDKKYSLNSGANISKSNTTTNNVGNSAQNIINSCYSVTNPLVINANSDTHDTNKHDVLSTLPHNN
Put plainly: PBM E-score (8-mer binding enrichment) (E-score (-0.5 to 0.5)); higher = stronger / more preferred TF binding. The following applies: protein concentration: 200 nM; construct: GST-full length. An outline of the steps: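 Using PURExpress in vitro transcription/translation, GST-tagged yeast transcription factors were made in full-length or DNA-binding-domain form. These were applied at about 100-200 nM to double-stranded universal all-10-mer Agilent arrays, and bound protein was detected with fluorescent anti-GST. Scans were normalised with masliner before the Universal PBM Analysis Suite assigned E-scores to ungapped eight-base words pooled with their reverse complements.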
Turning to ACGTAGAC, the “PBM E-score” value turned out to be 0.415.
The result for CGTACGCA reads 0.332; that for CACGTACC, 0.407.
For CGCGTAAA the value was 0.311; for ATAGCACG, -0.0293.
The result for CTATGTCA reads 0.338.
With TCGGCTCA, the “PBM E-score” value was -0.111.
For CAGCGTCA the value was 0.269; for CCTCGTCA, 0.381; for ACGTGATC, 0.432.
For the sequence AGGCGTAC, the “PBM E-score” value is 0.105.
For the sequence CACATCAC, the “PBM E-score” value turned out to be 0.154.
Regarding CAGTGACC, the “PBM E-score” value was -0.18.
For AGCACGTG the value was 0.397; for GCGATGAA, -0.0296; for AGCGTCAC, 0.252.
Turning to ACCGTAAC, the “PBM E-score” value was determined as -0.135.
For CGTGACAA, the “PBM E-score” value amounted to 0.188.
For ACGACTTG the value was -0.058; for CGTATACA, 0.372.
The result for GACTCTGA reads -0.104.
As for AAATTCTG, the “PBM E-score” value was 0.052.
For GAGACGGA the value was -0.0605; for ACGTGGTA, 0.391.
Take CTGCGTTA: the “PBM E-score” value is 0.0283.
For CGAGTGGA the value was -0.154.
For GCGTAAGA the value was 0.378; for TCAGCCGA, -0.104; for GGAAATAC, 0.148.
As to TCGTGACA, the “PBM E-score” value stood at 0.129.
CGTTTTAC: the “PBM E-score” value worked out at 0.209.
Turning to CGCGTCAC, the “PBM E-score” value was found to be 0.41.
The result for ACGTGTTC reads 0.36; that for AAAACAGT, 0.0855.
Take AGTTGAAT: the “PBM E-score” value is 0.135.
The result for ATAATAGC reads 0.0417.
With ACGTATGG, the “PBM E-score” value was 0.441.
In the case of AGTCGTCG, the “PBM E-score” value was -0.148.
The result for CGTAATAG reads 0.435; that for CCAATGAC, 0.253.
The result for AAATGACC reads 0.0951; that for CCGTACAC, -0.0557; that for AAGATTAG, 0.062.
For CCTGGCTC the value was -0.137; for CCTCACAG, -0.175; for CACGCACC, 0.115.
On to ACTGACGG, for which the “PBM E-score” value is -0.104.
Take ATCAGATC: the “PBM E-score” value is -0.0621.
For AAACGTCT the value was 0.341.
As for GTGTCCAA, the “PBM E-score” value is 0.142.
The result for CCCTGGCA reads -0.34; that for CCCATCGC, -0.232.
Consider CACGTCAA, for which the “PBM E-score” value amounted to 0.426.
As for CCTAATCC, the “PBM E-score” value turned out to be -0.11.
With CTTTACGA, the “PBM E-score” value came to 0.218.
For AGGCCAGG the value was -0.292; for CCTGCGAA, -0.0899; for ATTCGCTG, 0.0204.
CCACGTAC: the “PBM E-score” value is 0.374.
For ACACCTAC, the “PBM E-score” value was -0.0103.
On to TCCGTAGA, for which the “PBM E-score” value is -0.15.
The result for ATTTCTTG reads 0.164; that for ACGTAATC, 0.492; that for CATTGACC, 0.114.
The result for GAGATCGA reads 0.0574; that for AACGTCCA, 0.245.
As for ACTCAGCT, the “PBM E-score” value worked out at -0.174.
For the sequence CGCGGTTA, the “PBM E-score” value was -0.0722.
In the case of TAGGGGGA, the “PBM E-score” value is -0.251.
Take GTCGAACA: the “PBM E-score” value was -0.00814.
For CGTAAGAG the value was 0.376.
For GAACTCTA the value was -0.0173.
The result for ATGACATG reads 0.357; that for AATGGCGC, -0.0228; that for GGTACGAA, 0.19.
Regarding ACTATGAC, the “PBM E-score” value is 0.342.
For CGACGACA the value was 0.0871; for GCGTAACC, 0.328.
The result for CCTACGGA reads -0.182; that for CATCATAA, 0.299.
The result for AATTTACG reads 0.332.
On to TACTAGAA, for which the “PBM E-score” value came to 0.124.
The result for GTAATATA reads 0.374; that for CAATTACC, 0.156.
The result for ATTTCGTC reads 0.343; that for CCTACAGG, -0.365; that for GCAACGAA, 0.148.
On to CAGGGAGG, for which the “PBM E-score” value is -0.23.
The result for CCGCTCCG reads -0.269; that for CTTTGGGA, -0.187; that for GCGCAACA, 0.175.
With AACCATAT, the “PBM E-score” value was 0.119.
The result for ACGTAAGT reads 0.465; that for GGGCTAAA, -0.182; that for GAGACTGC, -0.054.
For ATGTCGTA the value was 0.424; for ACTTTTGC, 0.185.
With ACGTCGTA, the “PBM E-score” value stood at 0.399.
Consider GCAACCCC, for which the “PBM E-score” value was -0.249.
The result for CCACACAG reads -0.208; that for ATTATGTA, 0.398.
As to ACCACGCC, the “PBM E-score” value is -0.125.
The result for AATACGTA reads 0.482; that for ACGTATTA, 0.468.
For GGTTGCCA the value was -0.215.
The result for CCCTACCA reads -0.0655; that for ACTAGAGA, -0.0523.
Consider CTCTTACA, for which the “PBM E-score” value was determined as -0.0812.
For AAGCGTAA the value was 0.241; for ACACGTCC, 0.214.

These data come from the supplement of paper PMC3334620.
